Laboratory results as given in PubChem BioAssay (EPA / NIEHS).
Records with an inconclusive call do not appear. Activity calls are given as the source filed them. The calls were made as follows, unless noted: active = hit-call score of the fitted dose curve at least 0.9, where 1 is the maximum; inconclusive = response in the unintended direction; inactive = score below 0.9.

Columns and labels:
[1] = Tanguay_ZF_120hpf_SNOU_legacy: (Legacy) Oregon State University Tanguay Lab 120 Hour Post-fertilization zebrafish Assay for Snout Malformation (AID 2283637)
In short: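 Dechorionated tropical 5D wild-type zebrafish embryos exposed statically from 6 to 120 hpf at 28C, one per well, in 0.64% DMSO. Snout malformation scored as present/absent by brightfield at 120 hpf; dead embryos not scored.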

[2] = Tanguay_ZF_120hpf_JAW_legacy: (Legacy) Oregon State University Tanguay Lab 120 Hour Post-fertilization zebrafish Assay for Jaw Malformation (AID 2283638)
In short: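 Wild-type 5D embryos, chorion removed at 4 hpf, dosed singly from 6 hpf; 28C static, sealed, foil-covered, to 120 hpf. Endpoint: jaw defect yes/no (brightfield); mortality excludes scoring.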

[3] = Tanguay_ZF_120hpf_OTIC_legacy: (Legacy) Oregon State University Tanguay Lab 120 Hour Post-fertilization zebrafish Assay for Otic Vesicle Malformation (AID 2283639)
In short: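 Tropical 5D wild-type zebrafish embryos were exposed statically in sealed, foil-covered plates at 28C until 120 hpf, with 0.64% (vol/vol) DMSO final. Otic vesicle malformation was scored present/absent by brightfield microscopy, with DMSO as baseline.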

[4] = Tanguay_ZF_120hpf_PE_legacy: (Legacy) Oregon State University Tanguay Lab 120 Hour Post-fertilization zebrafish Assay for Pericardial Edema (AID 2283640)
In short: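 Zebrafish larvae are exposed from early development to 120 hpf at 28C, with 0.64% DMSO final. Each surviving larva receives a yes/no pericardial edema call by brightfield imaging, analysed relative to the DMSO baseline.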

[5] = Tanguay_ZF_120hpf_BRAI_legacy: (Legacy) Oregon State University Tanguay Lab 120 Hour Post-fertilization zebrafish Assay for Brain Malformation (AID 2283641)
In short: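 Static exposure of staged wild-type embryos until 120 hpf, kept at 28C with light excluded and final DMSO of 0.64% (vol/vol). Presence or absence of brain malformation was noted under brightfield; mortality precluded scoring.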

[6] = Tanguay_ZF_120hpf_SOMI_legacy: (Legacy) Oregon State University Tanguay Lab 120 Hour Post-fertilization zebrafish Assay for Somite Malformation (AID 2283647)
In short: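 Somitogenesis defects are recorded as binary calls in whole larvae at 120 hpf after continuous static chemical exposure starting at 6 hpf in dechorionated 5D embryos. DMSO serves as negative control and baseline.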

[7] = Tanguay_ZF_120hpf_CFIN_legacy: (Legacy) Oregon State University Tanguay Lab 120 Hour Post-fertilization zebrafish Assay for Caudal Fin Malformation (AID 2283649)
In short: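 Single dechorionated 5D wild-type embryos are dosed at 6 hpf (final DMSO 0.64%) and held statically at 28C. Caudal fin malformation is recorded as present or absent at 120 hpf under brightfield, excluding dead embryos.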

[8] = Tanguay_ZF_120hpf_PIG_legacy: (Legacy) Oregon State University Tanguay Lab 120 Hour Post-fertilization zebrafish Assay for Pigmentation Malformation (AID 2283650)
In short: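 Dechorionated Tropical 5D wild-type embryos, one per well from 6 hpf, statically exposed at 28C in the dark until 120 hpf, 0.64% DMSO final. Pigmentation scored present/absent by brightfield microscopy; dead embryos not scored; fitted versus DMSO.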

[9] = Tanguay_ZF_120hpf_CIRC_legacy: (Legacy) Oregon State University Tanguay Lab 120 Hour Post-fertilization zebrafish Assay for Circulatory Malformation (AID 2283651)
In short: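 Tropical 5D wild-type embryos, dechorionated with pronase at 4 hpf, were placed singly in wells at 6 hpf and exposed statically at 28C to 120 hpf (0.64% DMSO final). Circulatory malformation was scored present/absent by brightfield microscopy.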

[10] = Tanguay_ZF_120hpf_SWIM_legacy: (Legacy) Oregon State University Tanguay Lab 120 Hour Post-fertilization zebrafish Assay for Swim Bladder Malformation (AID 2283654);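 also: swim bladder malformation in each larva scored yes or no under brightfield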
In short: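 Dechorionated wild-type Tropical 5D zebrafish embryos, one per well from 6 hpf, were statically exposed at 28C until 120 hpf in 0.64% DMSO. Swim bladder malformation scored as present/absent by brightfield microscopy; not scored in dead larvae.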

[11] = Tanguay_ZF_120hpf_TRUN_legacy: (Legacy) Oregon State University Tanguay Lab 120 Hour Post-fertilization zebrafish Assay for Truncated Body (AID 2283655)
In short: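 Single dechorionated zebrafish embryos received test chemical from 6 hpf in 0.64% DMSO, kept at 28C. At 120 hpf, brightfield inspection noted any truncated body.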

[12] = Tanguay_ZF_120hpf_NC_legacy: (Legacy) Oregon State University Tanguay Lab 120 Hour Post-fertilization zebrafish Assay for Notochord and Tail Malformation (AID 2283656)
In short: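 Dechorionated 5D zebrafish, 1/well from 6 hpf; static exposure to 120 hpf, 28C, sealed, dark; final DMSO 0.64% v/v. NC scored binary (present/absent); dead embryos not scored. Fit vs DMSO baseline, gain direction.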

[13] = Tanguay_ZF_120hpf_PFIN_legacy: (Legacy) Oregon State University Tanguay Lab 120 Hour Post-fertilization zebrafish Assay for Pectoral Fin Malformation (AID 2283648);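 also: each larva judged yes or no for fin defect by brightfield with dead larvae skipped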
In short: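 Dechorionated Tropical 5D wild-type zebrafish embryos, one per well, statically exposed from 6 to 120 hpf at 28C with 0.64% DMSO final. Pectoral fin malformation scored present/absent by brightfield at 120 hpf; not scored in dead embryos.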

[14] = read-out: kallikrein-3 (KLK3), KLK3 (gene 354); assay: LTEA_HepaRG_KLK3: Life Technologies and Expression Analysis (LTEA) Assay for kallikrein-3 (KLK3) using HepaRG (AID 2283652; active = hit-call score of the fitted dose curve at least 0.9, where 1 is the maximum; inactive = score below 0.9); conditions: mRNA level, 48 h; actives raise or lower the signal
In short: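 Differentiated human HepaRG cells in serum-free induction medium exposed 48 h in duplicate, eight-point half-log series from 100 uM in 0.5% DMSO. KLK3 mRNA by qRT-PCR, normalised to ACTB, GAPDH, POLR2A; bidirectional fit versus DMSO.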

[15] = read-out: solute carrier (SLC22A6), SLC22A6 (gene 9356); assay: LTEA_HepaRG_SLC22A6: Life Technologies and Expression Analysis (LTEA) Assay for solute carrier (SLC22A6) using HepaRG (AID 2283653; active = hit-call score of the fitted dose curve at least 0.9, where 1 is the maximum; inactive = score below 0.9); conditions: mRNA level, 48 h; actives raise or lower the signal
In short: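 Gene-expression endpoint in HepaRG hepatic cells: duplicate 8-point concentration-response, highest 100 uM, 48 h treatment in serum-free medium with 0.5% DMSO. SLC22A6 expression measured by qRT-PCR, normalised to ACTB/GAPDH/POLR2A.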

[16] = read-out: solute carrier (SLC10A1), SLC10A1 (gene 6554); assay: LTEA_HepaRG_SLC10A1: Life Technologies and Expression Analysis (LTEA) Assay for solute carrier (SLC10A1) using HepaRG (AID 2283657; active = hit-call score of the fitted dose curve at least 0.9, where 1 is the maximum; inactive = score below 0.9); conditions: mRNA level, 48 h; actives raise or lower the signal
In short: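 HepaRG cells (single lot) exposed 48 h in serum-free induction medium, 8-point half-log series from 100 uM top in 0.5% DMSO, duplicate. SLC10A1 mRNA by qRT-PCR normalised to ACTB, GAPDH, POLR2A; bidirectional fit versus DMSO.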

[17] = read-out: matrix metalloproteinase-1 (MMP1), MMP1 (gene 4312); assay: LTEA_HepaRG_MMP1: Life Technologies and Expression Analysis (LTEA) Assay for matrix metalloproteinase-1 (MMP1) using HepaRG (AID 2283658; active = hit-call score of the fitted dose curve at least 0.9, where 1 is the maximum; inactive = score below 0.9); conditions: mRNA level, 48 h; actives raise or lower the signal
In short: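 In this screen, human liver HepaRG cultures receive each chemical in duplicate for 48 h (top 100 uM, 0.5% DMSO). MMP1 expression is then quantified by TaqMan qRT-PCR with ACTB/GAPDH/POLR2A normalization.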

[18] = Tanguay_ZF_120hpf_EYE_legacy: (Legacy) Oregon State University Tanguay Lab 120 Hour Post-fertilization zebrafish Assay for Eye Malformation (AID 2283636);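 also: binary presence or absence of eye malformation scored by brightfield in 120 hpf larvae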
In short: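 Dechorionated Tropical 5D zebrafish embryos, one per well from 6 hpf, static exposure to 120 hpf at 28C, 0.64% DMSO. Eye malformation scored present/absent by brightfield; dead embryos not scored.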

[19] = tested on: Thyroperoxidase (TPO), gene 54314; assay: CCTE_Simmons_AUR_rTPO: CCTE's Amplex UltraRed Assay for Thyroperoxidase (TPO) Inhibition, Simmons Lab (AID 2283662);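 as to AC50: potency for loss of signal meaning inhibition of peroxidase activity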
In short: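 Rat thyroid microsomes (5 ug protein) were incubated with test compound (8 concentrations, 5 nM–87.5 uM final, 0.5% DMSO), 25 uM Amplex UltraRed and 300 uM H2O2 in 200 mM phosphate buffer for 30 min at 37C in the dark; fluorescence read at 544/590 nm.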

[20] = CCTE_Simmons_CellTiterGLO_HEK293T: Viability Assessment in CCTE's Assays for Thyroperoxidase (TPO) Inhibition, Simmons Lab (AID 2283665)
In short: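 HEK293T cells in DMEM with 1% FBS were dosed with 8 concentrations (5 nM–87.5 uM final, 0.5% DMSO) for 24 hr at 37C; ATP content was read by CellTiter-Glo luminescence, loss-of-signal versus DMSO, three biological replicates.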

Measured: AC50

O=C1CCCCCN1
not listed: [13] | [14] | [15] | [16] | [17] | [18] | [19] | [20]
inactive: all other assays above

CC(C)c1cccc(C(C)C)c1N1C(=O)c2ccc(O)cc2C1=O
active: [16] 78.7 µM
not listed: [6] | [8] | [11] | [12] | [18] | [19] | [20]
inactive: all other assays above

Cc1[nH]cnc1C[C@H]1CCc2c(C)c3ccccc3n2C1=O
active: [19] 27.6 µM
not listed: [3] | [11] | [14] | [15] | [16] | [17] | [20]
inactive: all other assays above

COc1ccc2sc(C(=O)Nc3nnn[nH]3)c(OC(C)C)c2c1
inactive: [18] | [1] | [2] | [3] | [5] | [6] | [13] | [7] | [9] | [10] | [12]

CC(C)=CCCC(C)CCO (stereo not given)
not listed: [2] | [11] | [14] | [15] | [16] | [17]
inactive: all other assays above

Nc1cccc(N)c1
active: [19] 5.02 µM
inactive: [1] | [2] | [3] | [4] | [6] | [13] | [8] | [10] | [11] | [20]

CC1=CC(=O)CC(C)(C)C1
not listed: [2] | [6] | [14] | [15] | [16] | [17] | [19] | [20]
inactive: all other assays above

O=C(O)CC(O)C(=O)O (stereo not given)
not listed: [3] | [11] | [14] | [15] | [16] | [17] | [19] | [20]
inactive: all other assays above

C=CCCCCCCCCC(=O)O
not listed: [3] | [11] | [14] | [15] | [16] | [17] | [19] | [20]
inactive: all other assays above
